Measured values taken from PubChem BioAssay (NCATS).
Results filed as inconclusive are left out. A number with no mark means an inactive call. Active and inactive are the calls of the source. Calls follow the shape of the dose curve; as a rule, active = well fitted inhibition curve with a large enough effect; inconclusive = small, poorly fitted or top-dose-only effect; inactive = no such curve, though single readings can be large or run the other way.

Target: Endonuclease 4 (Escherichia coli (strain K12)) (UniProt P0A6C1)
Assay: Counterscreen for APE1 Inhibitors: qHTS Validation Assay for Inhibitors of Endonuclease IV (AID 1708)
Conditions: E. coli endonuclease IV, DNA cleavage fluorescence; series mostly up to 57.1 µM; activity change, negative = inhibition: at the top concentration
Source text: Assay Provider: David M. Wilson, III, National Institute on Aging, NIH
Screening Center PI: Austin, C.P.
Screening Center: NIH Chemical Genomics Center [NCGC]
Escherichia coli endonuclease IV (Endo IV) is the key member of the AP endonuclease superfamily that catalyzes the cleavage of damaged DNA backbone immediately 5' of an AP site. E. coli EndoIV has the same functional activities as human APE1 but has no sequence or structural homology to the human protein. Herein, we utilize E. coli EndoIV to counter screen compound libraries as part of a high-throughput campaign for APE1 inhibitor identification. A concentration-response screen of the LOPAC1280 collection was performed under experimental conditions identical to those used in the APE1 screen.
Inhibition of APE1 activity was screened by utilizing double-stranded short substrate containing tetrahydrofuran (THF) abasic site labeled with rhodamine-type fluorophore (TAMRA) at the 5'-end and with non-fluorescent Black Hole Quencher-2 (BHQ-2) at the opposing 3'-end. An increase in the fluorescence intensity due to incision of the abasic site by APE1 was used to measure the enzyme activity.
Buffer: 50 mM Tris-HCl (pH 7.5) containing 50mM NaCl, 2 mM MgCl2, 1 mM DTT and 0.01% Tween-20.
Buffer in columns 3 and 4 as negative control (no enzyme).
Substrate: 50 nM final concentration of TAMRA/BHQ-2 substrate dispensed throughout the plate.
Enzyme: 2 nM E. coli EndoIV final concentration in columns 1, 2, 5-48. Column 1 is neutral (100% activity).
Control: Pintool transfer of control inhibitor NSC-13755 to column 2 of all assay plates. Two-fold, 16 pt dilution in duplicate to produce final concentrations in the 5.75 uM - 0.175 nM range.
Three uL of enzyme were dispensed to 1536-well Greiner black solid bottom plates. Compounds (23 nL) were transferred via Kalypsys pintool. The plates were incubated for 15 min at room temperature, and then 1 uL of substrate solution was added to start the reaction. The plates were immediately transferred into ViewLux High-throughput CCD imager (Perkin-Elmer) in order to measure the reaction progress in kinetic mode (three reads every 60 seconds) using 525 nm excitation and 598 nm emission fluorescence protocol. The fluorescence intensity difference between the third and the first time points was used to compute reaction progress.

Compound | activity change, negative = inhibition [%] | Potency
CC1CCN(CC[C@H]2CCCN2S(=O)(=O)c2cccc(O)c2)CC1 | -9.4 | 
NCCCCN=C(N)N | -9.16 | 
CC1=C(/C=C/C(C)=C/C=C/C(C)=C\C(=O)O)C(C)(C)CCC1 | -7.71 | 
C[C@H](O)C(=O)C1=Nc2c(nc(N)[nH]c2=O)NC1 | -0.964 | 
Cc1ccc([N+](=O)[O-])cc1S(=O)(=O)N(C)C |  | inactive
Cc1cc2c(cc1Cl)N(C(=O)Nc1ccnc3ccccc13)CC2 | -6.59 | 
CC(/C=C/c1cccc(Oc2ccc(F)cc2)c1)N(O)C(N)=O (stereo not given) | -7.71 | 
O=C(O)c1cc(=O)cc(C(=O)O)[nH]1 | -13.2 | 
NC(=O)CNCCC(c1ccccc1)c1ccccc1 | -5.62 | 
CN1CCC2(CCN3CCc4c(oc5ccccc45)C3C2)N(C)C1=O (stereo not given) | -7.79 | 
NCCCCN | 0.562 | 
N[C@@H](CCCC(=O)O)C(=O)O | -2.89 | 
N[C@@H](Cc1ccc(O)c(I)c1)C(=O)O | -12.4 | 
CC[C@H](NC(=O)c1c(C)c(-c2ccccc2)nc2ccccc12)c1ccccc1 | -10.1 | 
O=C(O)c1ccccc1Nc1cccc(OCc2ccc3ccccc3n2)c1 | -7.55 | 
Cn1cc(C(F)(F)F)nc1-c1ccc(OCC(O)CNCCOc2ccc(O)c(C(N)=O)c2)cc1 (stereo not given) | -8.03 | 
CCCCOc1cc(CC2CNC(=O)N2)ccc1OC (stereo not given) | -4.1 | 
N=C(N)c1ccccc1 | -4.42 | 
N[C@@H](Cc1c[nH]c2ccccc12)C(=O)O | -6.67 | 
CC1C(=O)N(C)C(=O)c2nc[nH]c21 (stereo not given) | -10.8 | 

Compound | activity change, negative = inhibition [%] | Potency
CCSC(=N)N | -0.643 | 
Cc1cccc(C)c1OCC(N)C(C)C (stereo not given) | -1.61 | 
CC[N+](CC)(CC)CC(=O)Nc1c(C)cccc1C | -10.1 | 
O=[N+]([O-])c1cccc2c(Br)[nH]nc12 | 1.04 | 
OC[C@H]1O[C@@H](n2cnc3cncnc32)[C@H](O)[C@@H]1O | -3.21 | 
N=C(N)SCCN | -3.69 | 
CCN(CC)CCCCCCCCOC(=O)c1cc(OC)c(OC)c(OC)c1 | -4.26 | 
COc1ccc(NC(=O)c2ccc(-c3ccc(-c4noc(C)n4)cc3C)cc2)cc1N1CCN(C)CC1 | 4.26 | 
CN(C)C(=O)/N=N/C(=O)N(C)C | -7.07 | 
Nc1ccc(N2C(=O)c3ccccc3C2=O)c(Cl)c1 | -3.78 | 
c1ccc(CN2CCC3(CCCc4ccccc43)CC2)cc1 | 1.45 | 
NC(C(=O)N[C@@H]1C(=O)N2C(C(=O)O)=C(Cl)CS[C@H]12)c1ccccc1 (stereo not given in full) | 0.161 | 
O=c1[nH]c(=O)c2nc3ccccc3nc2[nH]1 | -8.67 | 
O=c1cc(-c2ccccc2)[nH]c2nc(Cl)ccc12 | -9.16 | 
CC(C)C[C@H](NC(=O)C1OC1C(=O)O)C(=O)NCCCCN=C(N)N (stereo not given in full) | 26.2 | 
CCCCC[C@H](CC(=O)NO)C(=O)N[C@H](C(=O)N1CCC[C@H]1CO)C(C)C | -9.08 | 
COc1ccccc1N1CCN(CCCNc2c(C)c(=O)n(C)c(=O)n2C)CC1 | 37.2 | 
O=C(O)/C(=C/c1c(C(=O)O)[nH]c2cc(Cl)cc(Cl)c12)c1ccccc1 | -8.51 | 
O=c1onc2n1-c1cc(Br)ccc1OC2 | -4.82 | 
CCC1(O)CC2CN(CCc3c([nH]c4ccccc34)[C@@](C(=O)OC)(c3cc4c(cc3OC)N(C)C3[C@]45CCN4CC=C[C@@](CC)([C@@H](OC(C)=O)[C@]3(O)C(=O)OC)[C@H]45)C2)C1 (stereo not given in full) | -8.92 | 
